Rows were chosen to be rich in hits. Some 3.1% of all compounds tested hit in one or more screens of this group.
TSHR agonist: agonists of human thyroid stimulating hormone receptor; AID 926; P16473; HEK293-CNG-TSHR cells (CNG channel as cAMP sensor), membrane potential dye, cAMP; 0.48% of 73,000 active; Potency, µM (highest dose often 57.1 µM), for inactives: top-dose activation, hits mostly activators; active = well fitted activation curve with a large enough effect in the main read-out, with a control signal flat, not every such curve was filed as active; inconclusive = small, poorly fitted or top-dose-only effect, or a change in a side signal; inactive = no such curve, though single readings can be large or run the other way; % of control where 0% means no effect;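 note: the control signal comes from parental cells without the receptor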
Target sequence (P16473 whole entry, looked up): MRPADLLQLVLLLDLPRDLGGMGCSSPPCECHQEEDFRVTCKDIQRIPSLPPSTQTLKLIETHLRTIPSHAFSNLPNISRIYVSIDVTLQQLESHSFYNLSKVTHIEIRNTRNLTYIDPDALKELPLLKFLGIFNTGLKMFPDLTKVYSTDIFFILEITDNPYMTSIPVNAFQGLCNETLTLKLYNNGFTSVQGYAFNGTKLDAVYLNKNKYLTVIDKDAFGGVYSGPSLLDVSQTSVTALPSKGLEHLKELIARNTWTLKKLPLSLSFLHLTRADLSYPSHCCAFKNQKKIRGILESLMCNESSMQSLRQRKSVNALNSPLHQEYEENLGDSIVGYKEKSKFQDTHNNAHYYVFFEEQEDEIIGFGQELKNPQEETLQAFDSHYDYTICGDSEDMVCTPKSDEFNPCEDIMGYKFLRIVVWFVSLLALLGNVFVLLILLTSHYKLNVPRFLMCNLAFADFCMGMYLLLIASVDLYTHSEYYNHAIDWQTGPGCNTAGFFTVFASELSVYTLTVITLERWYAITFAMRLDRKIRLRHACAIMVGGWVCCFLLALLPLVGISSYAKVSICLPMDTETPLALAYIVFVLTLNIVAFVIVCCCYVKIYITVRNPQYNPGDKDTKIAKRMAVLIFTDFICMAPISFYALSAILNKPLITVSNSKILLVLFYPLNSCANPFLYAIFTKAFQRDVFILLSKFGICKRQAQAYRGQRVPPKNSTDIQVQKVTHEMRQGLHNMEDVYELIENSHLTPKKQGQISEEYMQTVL
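HEK 293 cells stably expressing TSHR and a modified CNG channel, with CNG-only parental cells as counterscreen, were preloaded 60 min at room temperature with membrane potential dye containing 100 uM RO 20-1724. Compound exposure was 30 min, and depolarization was read as fluorescence at 590 nm.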
p53ts 32C kill: p53ts cell cytotoxicity, permissive temperature; 0.93% of 130,000 active; H1299-p53A138V at 32C, ATP luminescence viability, 24 h; AID 924; Potency, µM (doses to about 46.1 µM), inactives show top-dose activity change, negative = cytotoxicity, hits mostly cytotoxic;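 note: 0% = DMSO and -100% = full killing by reference compound; nearly all actives have a fitted effect of over 55% in size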
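Cells: H1299 p53ts (A138V), 600/well, pre-incubated 16–30 h at 37C. Cpd up to 46 uM, 24 h, 32C. Readout: ATPlite luminescence, 20 min RT. Normalization: DMSO vs tamoxifen 100 uM. AC50 by Hill equation.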
IkB sig inh: IkB pathway inhibition in ABC-DLBCL cells. AID 445. ABC-DLBCL IkBa-CBG/CBR dual luciferase ratio, 4 h; response scale: scaled: untreated 0%, proteasome inhibitor 100%. 0.04% of 110,000 active. Potency, µM (highest dose often 57.1 µM), for inactives: at the top dose IkBa stabilization activation; active = well fitted curve in the direction sought with a large enough effect in the signal ratio, not every such curve was filed as active; inconclusive = small, poorly fitted or top-dose-only effect, or a change in a side signal; the % refers to the signal ratio;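 note: the direction sought is a rising ratio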
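Luminescence ratio of IκBα-fused green versus native red beetle luciferase in OCI-Ly3 cells, 4 h post-doxycycline with compound; red signal alone, scaled from basal (0%) to zero light (-100%), flagged nonspecific or cytotoxic effects.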
HEK293 cAMP ctrl: counter-screen for TSHR agonists: cAMP increase in parental HEK293; parental HEK293 CNG cAMP sensor, membrane potential fluorescence; Potency, µM (doses to about 57.1 µM), for the others: top-dose activation, actives largely listed as activators; 2.5% of 73,000 active; AID 938; note: % of control where 0% means no effect; nearly all actives have a fitted effect of over 55% in size
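Parental HEK 293 cells stably expressing a cAMP-gated CNG channel were loaded with membrane potential dye containing 100 uM RO 20-1724 for 60 min. Compound added for 30 min; depolarization read as fluorescence intensity at 590 nm.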
p53ts 39C tox: cytotoxicity in p53ts cells at nonpermissive temperature | H1299-p53A138V viability at 39C, ATP luminescence, 24 h | Potency, µM (titrated, usually from 46.1 µM), for inactives: top-dose activity change, negative = cell killing, hits mostly cytotoxic | 1.5% of 130,000 active; note: % is set by controls: 0 for no effect and ±100 for the full control effect; nearly all actives have a fitted effect of over 55% in size
Imprint erasure: inducers of genomic imprint erasure in mouse ES cells. AID 1948. 0.02% of 110,000 active. mouse ES Peg3-LacZ reporter, beta-gal luminescence, 40 h. Potency, µM (series often up to 60.7 µM), for the others: top-dose activity change, positive = activation, hits mostly activators
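Imprint erasure is scored as LacZ activity from the silenced maternal Peg3 allele in feeder-free female ES cells cultured 40 h with LIF. Luminescence is normalized to in-plate negative controls and fitted to the Hill equation.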
Active calls of the source: *; [ ] = dose if it differs, or a comment. Unless noted, calls come from the whole dose curve; as a rule, active = well fitted curve in the direction sought with a large enough effect; inconclusive = small, poorly fitted or top-dose-only effect, or another doubt; inactive = no such curve, though single readings can be large; an effect the other way counts as inactive or inconclusive. Potency is the fitted concentration of half-maximal effect.

What do the screens show for `CCOC(=O)c1cc(-c2ccccc2)n(-c2cccc(C(=O)Nc3cccc(SC)c3)c2)c1C`?
p53ts 32C kill: 10.9%; IkB sig inh: 1.0%; p53ts 39C tox: -2.6%; Imprint erasure: -18.7%[10.9 µM]

How did O=C(CSc1cn(CC(=O)N2CCCC2)c2ccccc12)Nc1ccc(Cl)cc1 do in these assays?
p53ts 32C kill: -4.2%; IkB sig inh: inconclusive; p53ts 39C tox: 12.6µM*; Imprint erasure: -14.8%[10.9 µM]

Results for CC1(C)Cc2ccccc2-c2nnc(SCC(=O)N3CCN(c4ccccc4)CC3)n21 ?
p53ts 32C kill: -9.6%; IkB sig inh: inconclusive; HEK293 cAMP ctrl: 17.4%; p53ts 39C tox: 1.4%; Imprint erasure: -13.1%

Results for COc1ccc(CN(C(=O)CN2C(=O)COc3ccccc32)C2CCCC2)c(OC)c1 ?
TSHR agonist: inconclusive; p53ts 32C kill: 8.8%; IkB sig inh: inconclusive; HEK293 cAMP ctrl: 20µM*; p53ts 39C tox: 2.9%; Imprint erasure: -14.6%

Results for Cc1ccc2nc(-c3ccc4c(c3)OCCO4)cc(C(=O)O)c2c1 ?
TSHR agonist: -6.5%; p53ts 32C kill: 15.8µM*; IkB sig inh: inconclusive; HEK293 cAMP ctrl: -3.3%; p53ts 39C tox: 10µM*; Imprint erasure: -27.9%

How did Cc1cc(N2CCN(c3ccccc3)CC2)n2nnnc2n1 do in these assays?
TSHR agonist: -4.9%; p53ts 32C kill: -0.8%; IkB sig inh: 0.3%; HEK293 cAMP ctrl: 1.6%; p53ts 39C tox: -3.4%; Imprint erasure: -2.4%

Results for O=C(NCc1ccc2c(c1)CCN2C(=O)c1ccc(F)cc1)c1cc2ccccc2[nH]1 ?
p53ts 32C kill: 8.3%; IkB sig inh: inconclusive; p53ts 39C tox: 0.4%; Imprint erasure: -10.1%[10.9 µM]

What do the screens show for `Cc1ccc2c(c1)N(C(=O)N1CCC(C(=O)NCc3ccccc3C)CC1)CC(C)O2` (stereo not drawn)?
p53ts 32C kill: 4.5%; IkB sig inh: -0.7%; p53ts 39C tox: 1.6%; Imprint erasure: 16.2%[10.9 µM]

Results for CC1CCN(CCNC(=O)c2ccc(Cn3c(SCc4ccccc4)nc4cccnc43)cc2)CC1 ?
p53ts 32C kill: inconclusive; IkB sig inh: inconclusive; p53ts 39C tox: 10µM*; Imprint erasure: -17.7%[10.9 µM]

How did COC(=O)c1ccc(Oc2nc(NC(C)C)nc(N(C)C)n2)cc1 do in these assays?
TSHR agonist: 10.4%; p53ts 32C kill: -3.5%; IkB sig inh: -0.2%; HEK293 cAMP ctrl: 21.0%; p53ts 39C tox: -16.5%; Imprint erasure: -10.7%

What do the screens show for `COc1ccc(NC(=O)CCS(=O)(=O)c2nc(-c3ccc4c(c3)OCO4)cc(C(F)(F)F)n2)c(OC)c1`?
p53ts 32C kill: inconclusive; IkB sig inh: inconclusive; p53ts 39C tox: inconclusive; Imprint erasure: -3.9%[10.9 µM]

What do the screens show for `CCC/C=C(\CCC)C(NC(=O)c1cccs1)c1ccc(C(F)(F)F)cc1` (stereo not drawn)?
TSHR agonist: inconclusive; p53ts 32C kill: -23.3%; HEK293 cAMP ctrl: inconclusive; p53ts 39C tox: inconclusive; Imprint erasure: 5.0%

Results for O=C(NCCC1=CCCCC1)c1ccc2c(c1)ncn2-c1ccc(F)c(F)c1 ?
p53ts 32C kill: 0.5%; IkB sig inh: -3.2%; p53ts 39C tox: -0.8%; Imprint erasure: -9.7%[10.9 µM]

How did COCc1cc(C)nc2sc(C(=O)Nc3nccs3)c(N)c12 do in these assays?
TSHR agonist: 2.6%; p53ts 32C kill: -6.5%; IkB sig inh: -1.6%; HEK293 cAMP ctrl: 29.5%; p53ts 39C tox: -13.7%; Imprint erasure: -8.6%

How did COC(=O)c1c(SCC(=O)Nc2cc(OC)cc(OC)c2)[nH]c2ccc(C)cc2c1=O do in these assays?
p53ts 32C kill: -6.5%; IkB sig inh: inconclusive; p53ts 39C tox: 5.01µM*; Imprint erasure: -5.1%[10.9 µM]

What do the screens show for `O=C(COc1ccccc1Cl)N1CCN(c2ncccn2)CC1`?
TSHR agonist: -4.0%; p53ts 32C kill: -5.1%; IkB sig inh: -1.8%; HEK293 cAMP ctrl: -1.8%; p53ts 39C tox: 4.2%; Imprint erasure: -1.9%

Results for COC(=O)c1ccccc1NC(=O)CSc1nnc(-c2ccc(C)cc2)o1 ?
p53ts 32C kill: 4.4%; p53ts 39C tox: 5.1%

Results for COc1cccc2cc(C(=O)Nc3ccc(CC(=O)O)cc3)c(=O)oc12 ?
p53ts 32C kill: 5.01µM*; IkB sig inh: inconclusive; p53ts 39C tox: 7.94µM*; Imprint erasure: -51.6%[10.9 µM]

How did Cc1ccc(C(=O)Nc2ccc3c(c2)N(C)C(=O)c2ccccc2S3)cc1F do in these assays?
p53ts 32C kill: 4.2%; IkB sig inh: inconclusive; p53ts 39C tox: -10.2%; Imprint erasure: -21.8%[10.9 µM]

Results for CCSc1nc2c([nH]c3ccccc32)c(=O)n1C ?
TSHR agonist: 4.0%; p53ts 32C kill: -8.3%; IkB sig inh: -0.4%; HEK293 cAMP ctrl: 2.3%; p53ts 39C tox: -20.8%; Imprint erasure: 1.9%

How did COc1cccc(Nc2ncc3ncc(=O)n(Cc4cccs4)c3n2)c1 do in these assays?
TSHR agonist: inconclusive; p53ts 32C kill: 34.5%; IkB sig inh: inconclusive; HEK293 cAMP ctrl: 15.8µM*; p53ts 39C tox: 12.1%; Imprint erasure: -29.3%

What do the screens show for `COc1ccc(CNC(=O)C(OC(C)=O)c2ccccn2)cc1` (stereo not drawn)?
TSHR agonist: inconclusive; p53ts 32C kill: -1.1%; IkB sig inh: -0.6%; HEK293 cAMP ctrl: 7.94µM*; p53ts 39C tox: 1.6%

What do the screens show for `COC(=O)c1ccc(Oc2cc(C)nc(-n3nc(C)cc3C)n2)cc1`?
TSHR agonist: inconclusive; p53ts 32C kill: -2.7%; IkB sig inh: -2.0%; HEK293 cAMP ctrl: 15.8µM*; p53ts 39C tox: -2.3%; Imprint erasure: 25.2%

How did COc1ccc(Cl)cc1C(=O)Nc1ccc2c(c1)OCO2 do in these assays?
TSHR agonist: inconclusive; p53ts 32C kill: inconclusive; IkB sig inh: -0.9%; HEK293 cAMP ctrl: inconclusive; p53ts 39C tox: inconclusive; Imprint erasure: -15.1%

What do the screens show for `Cc1cc(=O)oc2cc(OC(C)C(=O)N3CCCc4ccccc43)ccc12` (stereo not drawn)?
TSHR agonist: inconclusive; p53ts 32C kill: 7.5%; IkB sig inh: -5.3%; HEK293 cAMP ctrl: 25.1µM*; p53ts 39C tox: 17.5%; Imprint erasure: -8.7%

How did COc1cc(/C=C/C(=O)c2cccs2)cc(OC)c1OC do in these assays?
p53ts 32C kill: 6.31µM*; p53ts 39C tox: inconclusive; Imprint erasure: -30.6%

Results for Cc1cccc(-n2ncc3c(NC4CCCC4)ncnc32)c1 ?
p53ts 32C kill: 12.6µM*; IkB sig inh: inconclusive; p53ts 39C tox: 7.94µM*; Imprint erasure: 18.5%[10.9 µM]

What do the screens show for `O=C(Nc1ccc2c(c1)OCO2)c1noc2c1CCCCC2`?
TSHR agonist: inconclusive; p53ts 32C kill: 15.8µM*; IkB sig inh: inconclusive; HEK293 cAMP ctrl: inconclusive; p53ts 39C tox: 15.8µM*; Imprint erasure: -75.2%

Screening results (PubChem BioAssay)
